Bioassay records deposited in PubChem by National Center for Advancing Translational Sciences (NCATS).
NIH3T3 tox: Cytotoxic Profiling in NIH 3T3 Cell Line of Diverse Libraries Using Quantitative High-Throughput Screening | NIH 3T3 viability, CellTiter-Glo ATP luminescence, 48-72 h | Potency, µM (top dose mostly 96.7 µM), for the others: at the highest dose activity change, negative = cytotoxicity, hits mostly inhibitors | 94,000 tested, 4.3% active | AID 1345082, 2018; note: nearly all actives have a fitted effect of over 55% in size
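Cells were seeded at 400 per well, treated with pin-transferred compound, and kept 48 or 72 hr at 37 °C before CellTiter-Glo addition and luminescence imaging of cellular ATP.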
HEK293 tox: Cytotoxic Profiling in HEK 293 Cell Line of Diverse Libraries Using Quantitative High-Throughput Screening. HEK 293 viability, ATP luminescence (CellTiter-Glo), 48-72 h. 94,000 tested, 6.6% active. Potency, µM (series often up to 115 µM), for the others: at the top dose activity change, negative = cytotoxicity, usual class: inhibitors; note: nearly all actives have a fitted effect of over 60% in size
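ATP-coupled CellTiter-Glo luminescence served as viability read-out, recorded 10 min after reagent addition at room temperature. HEK 293 cells, 250 cells/well, had been incubated with pintool-transferred compound for 48 or 72 hr at 37 degree Celsius.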
Luciferase inh: Firefly luciferase inhibition profiling of diverse chemical library using quantitative high-throughput screening; Luciferin 4-monooxygenase (Photinus pyralis), P08659; purified P. pyralis luciferase, luminescence, biochemical; Potency, µM (doses to about 115 µM), actives largely listed as inhibitors; 76,000 tested, 2.5% active; AID 1347043, 2019; note: nearly all actives have a fitted effect of over 65% in size
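Purified 10nM P. pyralis luciferase with 10uM D-luciferin and 10uM ATP in 50mM Tris acetate pH 7.5, 10mM Mg acetate, 0.01% Tween-20, 0.05% BSA. qHTS titration; luminescence read by CCD imager.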
NPR1 antag: Natriuretic polypeptide receptor (hNpr1) antagonism - Primary qHTS | Atrial natriuretic peptide receptor 1 (Homo sapiens), P16066 | HEK293 hNpr1 GloSensor cGMP, ANP-stimulated luminescence | Potency, µM (top dose mostly 46.3 µM), without a hit: at the highest dose activity change, negative = inhibition, usual class: inhibitors | 76,000 tested, 1.6% active; calls by dose curve; note: nearly all actives have a fitted effect of over 60% in size
Target sequence (P16066 whole entry, looked up): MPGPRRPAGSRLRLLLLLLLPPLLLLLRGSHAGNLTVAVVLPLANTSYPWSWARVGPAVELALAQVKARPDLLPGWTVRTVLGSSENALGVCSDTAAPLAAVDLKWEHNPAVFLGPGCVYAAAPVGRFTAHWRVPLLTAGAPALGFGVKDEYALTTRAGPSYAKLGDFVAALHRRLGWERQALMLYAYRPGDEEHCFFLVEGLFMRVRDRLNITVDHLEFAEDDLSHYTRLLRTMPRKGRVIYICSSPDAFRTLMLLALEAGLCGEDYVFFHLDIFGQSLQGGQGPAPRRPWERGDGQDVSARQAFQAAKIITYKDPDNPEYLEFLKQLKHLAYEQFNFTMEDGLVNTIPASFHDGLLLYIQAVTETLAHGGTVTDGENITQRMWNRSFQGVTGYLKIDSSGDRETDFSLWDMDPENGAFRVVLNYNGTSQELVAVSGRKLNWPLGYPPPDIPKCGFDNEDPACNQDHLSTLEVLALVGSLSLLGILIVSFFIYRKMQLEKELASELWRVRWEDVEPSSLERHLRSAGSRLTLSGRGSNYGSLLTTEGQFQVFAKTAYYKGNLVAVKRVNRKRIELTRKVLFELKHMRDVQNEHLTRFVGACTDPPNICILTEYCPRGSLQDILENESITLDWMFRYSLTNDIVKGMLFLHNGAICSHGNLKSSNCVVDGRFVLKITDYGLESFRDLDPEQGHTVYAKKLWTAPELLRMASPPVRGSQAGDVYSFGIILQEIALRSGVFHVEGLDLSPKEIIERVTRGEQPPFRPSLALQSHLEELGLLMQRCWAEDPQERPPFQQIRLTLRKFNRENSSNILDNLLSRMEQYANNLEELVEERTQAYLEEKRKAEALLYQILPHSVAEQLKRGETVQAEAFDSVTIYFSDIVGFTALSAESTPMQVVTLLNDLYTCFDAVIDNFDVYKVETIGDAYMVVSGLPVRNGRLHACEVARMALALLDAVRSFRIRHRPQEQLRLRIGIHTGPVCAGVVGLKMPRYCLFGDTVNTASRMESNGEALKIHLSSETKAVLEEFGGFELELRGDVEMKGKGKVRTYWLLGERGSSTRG
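Compound pre-incubated 30 min at room temperature on GloSensor-loaded HEK293 cells stably carrying hNpr1 and the pGS-40F cGMP biosensor. Stimulation uses hNppA at 0.1 nM final; luminescence is taken at baseline and 20 min post-agonist.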
Active calls of the source: *; [ ] = dose if it differs, or a comment. Shown are actives, neighbours in structure and some others; about 11% of the full set was active somewhere. Unless noted, calls come from the whole dose curve; as a rule, active = well fitted curve in the direction sought with a large enough effect; inconclusive = small, poorly fitted or top-dose-only effect, or another doubt; inactive = no such curve, though single readings can be large; an effect the other way counts as inactive or inconclusive. % is set by controls: 0 for no effect and ±100 for the full control effect; potency is the fitted concentration of half-maximal effect.

For CC(C)Cn1c(=O)c(C(=O)NC2CC2)nc2cccnc21 the results were NIH3T3 tox -16%[138 µM] and HEK293 tox -3%[172 µM].
CCOC(=O)c1ccc(NC(=O)c2c(OC)cc(=O)n3c2CCCC3)cc1 was read as NIH3T3 tox -13%, HEK293 tox -2%, Luciferase inh inactive and NPR1 antag 6%.
Screening Cc1cnc(CCNC(=O)c2cccs2)n1Cc1ccc(F)cc1 returned NIH3T3 tox -17% and HEK293 tox -2%.
Screening CC1=C[C@@H](CNC(=O)N2CCOCC2)[C@H](C(C)C)C[C@H]1Cc1nc2ccccc2n1C returned NIH3T3 tox 63µM*, HEK293 tox 63µM*, Luciferase inh inactive and NPR1 antag inconclusive.
`C1CC(COCCc2noc(C3CNC3)n2)CCO1` gave NIH3T3 tox 13µM*, HEK293 tox 7.9µM*, Luciferase inh inactive and NPR1 antag -26%.
`CCCCNC(=O)CC(c1cccc(OC)c1)c1c[nH]c2ccccc12` (stereo not drawn) gave NIH3T3 tox inconclusive, HEK293 tox 79µM*, Luciferase inh inactive and NPR1 antag -7%.
`COc1ccc(Nc2ccnc(N3CCC(NC(=O)c4ccccc4C)CC3)n2)cc1` gave NIH3T3 tox 40µM* and HEK293 tox 40µM*.
Cc1noc(-c2ccc3c(c2)OCO3)c1C(=O)N1CCC(Cc2ccccc2)CC1 was read as NIH3T3 tox inconclusive, HEK293 tox inconclusive, Luciferase inh inactive and NPR1 antag -26%.
Screening COc1cccc(-c2ccc(C(=O)NCCNC(C)=O)cc2)c1 returned NIH3T3 tox -14%[138 µM] and HEK293 tox -24%[172 µM].
`Cc1c(F)cccc1NC(=O)N(C)CC1CCOCC1` gave NIH3T3 tox inactive, HEK293 tox inactive, Luciferase inh inactive and NPR1 antag 5%.
For CN(Cc1ccncc1)Cc1ccccc1C(F)(F)F the results were NIH3T3 tox -2%[138 µM], HEK293 tox -14%[172 µM], Luciferase inh inactive and NPR1 antag 0%[70.6 µM].
`Cc1cccc(C(=O)N2CCOc3ccc(CCC(N)=O)cc3C2)c1` gave NIH3T3 tox -15%, HEK293 tox inactive, Luciferase inh inactive and NPR1 antag 1%.
Screening COc1ccc(-c2cc(N3CCCN(C(=O)C4(c5ccc(OC)cc5)CC4)CC3)n[nH]2)cc1 returned NIH3T3 tox inconclusive, HEK293 tox 45µM*, Luciferase inh inactive and NPR1 antag inconclusive.
Screening CCOc1ccccc1CN(C)C1CCc2nn(CC3CC3)c(=O)n2CC1 (stereo not drawn) returned NIH3T3 tox 3%, HEK293 tox inactive, Luciferase inh inactive and NPR1 antag 5%.
`CNC(=O)C1CCCN1Cc1cccc(-c2ccc(C)c(Cl)c2)c1` (stereo not drawn) gave NIH3T3 tox 35µM* and HEK293 tox 25µM*.
CC1(c2cccnc2)N(CC2CC2)C(=O)OC12CCN(C(=O)c1cccc(O)c1)CC2 (stereo not drawn) was read as NIH3T3 tox 35µM*, HEK293 tox inactive, Luciferase inh inactive and NPR1 antag -1%[70.6 µM].
`COc1ccccc1-c1cccc(CN2CCC(NC(=O)c3ccccc3C)CC2)c1` gave NIH3T3 tox inconclusive and HEK293 tox 45µM*.
`CC1=C[C@@H](CNC(=O)Cn2cnnn2)[C@H](C(C)C)C[C@H]1Cc1nc2ccc(C)cc2[nH]1` gave NIH3T3 tox inconclusive, HEK293 tox 89µM*, Luciferase inh inactive and NPR1 antag -23%[70.6 µM].
Clc1ccc(-c2cnc3n2C[C@H](CNCc2ccc4c(c2)OCO4)OC3)cc1 was read as NIH3T3 tox inconclusive, HEK293 tox 89µM*, Luciferase inh inactive and NPR1 antag inconclusive.
`COc1ccc(-c2nc(C3CC3)nc3c2CCN(Cc2cc(C)on2)CC3)cc1` gave NIH3T3 tox -37% and HEK293 tox -49%.
`CNC(=O)Nc1ccc(C)n(CC(=O)NCc2cccc(Cl)c2)c1=O` gave NIH3T3 tox inactive, HEK293 tox 12%, Luciferase inh inactive and NPR1 antag -1%.
Cc1cccc(-c2nc3ccc(C(=O)NC4CCCCCC4)cc3o2)n1 was read as NIH3T3 tox inconclusive and HEK293 tox 79µM*.
COc1ccccc1-c1cnc(Nc2cccnc2OC)c2c1CCO2 was read as NIH3T3 tox inconclusive, HEK293 tox 28µM*, Luciferase inh inconclusive and NPR1 antag -23%[70.6 µM].
`O=C1NCCCN1C1CCN(Cc2ccccn2)CC1` gave NIH3T3 tox -8%[138 µM], HEK293 tox 2%[172 µM], Luciferase inh inactive and NPR1 antag -2%[70.6 µM].
Screening O=C(c1ccc(C(F)(F)F)cc1)N1CCC2(CC1)C(=NC1CCCC1)NC(=O)N2c1cccnc1 returned NIH3T3 tox 35µM* and HEK293 tox inactive.
For CCCc1ccc(S(=O)(=O)N2CCC3(CC2)C(=O)N(CC)c2ccccc23)cc1 the results were NIH3T3 tox -1%, HEK293 tox 12%, Luciferase inh inactive and NPR1 antag 4%.
`CCC(CC)N(CC)C(=O)CC1C(=O)NCCN1Cc1ccc(C)o1` (stereo not drawn) gave NIH3T3 tox inactive, HEK293 tox inactive, Luciferase inh inactive and NPR1 antag -4%.
For O=C(NCc1ccccc1Cl)C1CCCN(Cc2cccc(-c3ccsc3)c2)C1 (stereo not drawn) the results were NIH3T3 tox 13µM* and HEK293 tox 22µM*.
`O=C(N[C@H]1[C@H](O)[C@H](O)C[C@@H]1c1ccc(C(F)(F)F)cc1)c1ccc2c(c1)OCCO2` gave NIH3T3 tox 100µM*, HEK293 tox inconclusive, Luciferase inh inconclusive and NPR1 antag 0%[70.6 µM].
`CC1(C(=O)NCc2cccnc2)CCCc2cnc(Nc3ccccc3)nc21` (stereo not drawn) gave NIH3T3 tox inconclusive, HEK293 tox -28%[172 µM], Luciferase inh inactive and NPR1 antag 5%[70.6 µM].
For COc1ccc(C2Cn3nnc(C(=O)N4CCC(C(=O)Nc5cccc(Cl)c5)CC4)c3CO2)cc1 (stereo not drawn) the results were NIH3T3 tox -6%, HEK293 tox -27%, Luciferase inh inactive and NPR1 antag 0%.
